NALP1 inh: inhibitors of NALP1 inflammasome in yeast; S. cerevisiae NALP1/ASC/caspase-1 growth, X-gal OD620, 72 h; inhibition, % at 10 µM; 0.61% of 280,000 active; in the data active means inhibition mostly above about 24%, no sharp cut-off; inactive means mostly below about 32%
tim23-1 inh: tim23-1 yeast growth inhibition; S. cerevisiae tim23-1 growth, BacTiter-Glo luminescence, 24 h; inhibition, % at 20 µM; AID 463212; 1.3% of 330,000 active;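 active means growth inhibition of the mutant yeast at or above 50%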;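 further: temperature-sensitive mutant grown at 25 °C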
TIM10 inh: growth inhibitors of TIM10 yeast strain. inhibition, % at 10 µM. S. cerevisiae TIM10 strain growth, BacTiter-Glo luminescence, 24 h. 1.4% of 330,000 active;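 active means inhibition of 40% or more at the single tested concentration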;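 further: wild-type TIM10 isogenic control strain grown at permissive 25 °C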
V-ATPase pHluor: yeast V-ATPase proton transport regulation by pHLuorin; S. cerevisiae, pHLuorin cytosolic pH fluorescence; response, % at 10 µM; 0.37% of 350,000 active; AID 504577; in the data active means response mostly above about 7.3%, no sharp cut-off; inactive means mostly below about 5.4%; further: actives read high
NLRP3 yeast inh: blocks the NALP3 inflammasome reconstituted in yeast | AID 2825 | inhibition, % at 10 µM | Yeast reconstituted NLRP3/ASC/caspase-1, beta-gal luminescence, 24 h | 0.39% of 330,000 active;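 active means inhibition of 50% or more; inactive means inhibition below 50%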
tim10-1 inh: inhibits growth of tim10-1 mutant yeast | S. cerevisiae tim10-1 ts strain growth, BacTiter-Glo, 24 h | inhibition, % at 20 µM | 2.2% of 330,000 active;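 active means inhibition of at least 40%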;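 further: mutant grown at 25 °C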
tim10-1 conf: confirmation of tim10-1 mutant yeast growth inhibitors; S. cerevisiae tim10-1 ts strain growth, BacTiter-Glo, 24 h; 56% of 7,400 active; AID 463213; inhibition, % at 20 µM; shares compounds with tim10-1 inh;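 active means inhibition of yeast growth at or above a set limit in either of two repeat tests at 20 µM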;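 further: tim10-1 mutant grown at permissive 25 °C to find synthetic lethal compounds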
A number is an active result. This is a sample that favours compounds with a hit; in the whole collection about 4.2% have one here.

`Cc1c(Cl)cccc1NC(=O)c1cccc(OC(F)F)c1` gave NALP1 inh inactive, tim23-1 inh inactive, TIM10 inh inactive, V-ATPase pHluor inactive, NLRP3 yeast inh inactive, tim10-1 inh 47 and tim10-1 conf 48.
Screening CCOc1ccc2nc(SCC(=O)NNC(=O)c3ccco3)c(C)cc2c1 returned NALP1 inh inactive, tim23-1 inh inactive, TIM10 inh inactive, V-ATPase pHluor inactive, NLRP3 yeast inh inactive and tim10-1 inh inactive.
`N#C/C(=C\c1cn[nH]c1-c1ccc(Cl)cc1)C(=O)NCc1ccccc1` gave NALP1 inh inactive, tim23-1 inh inactive, TIM10 inh inactive, V-ATPase pHluor inactive, NLRP3 yeast inh inactive, tim10-1 inh 43 and tim10-1 conf 46.
`CC(=O)c1ccc(NC(=O)Cn2cnc(S(=O)(=O)N3CCC(C)CC3)c2)cc1` gave NALP1 inh inactive, tim23-1 inh inactive, TIM10 inh inactive, V-ATPase pHluor inactive, NLRP3 yeast inh inactive and tim10-1 inh inactive.
`Oc1[nH]c2ccc(Br)cc2c1N=Nc1ccc(C(F)(F)F)cn1` gave tim23-1 inh inactive, TIM10 inh inactive, V-ATPase pHluor inactive, NLRP3 yeast inh inactive and tim10-1 inh inactive.
Screening COC(=O)c1sccc1NC(=O)c1cccc(F)c1 returned tim23-1 inh inactive, TIM10 inh inactive, V-ATPase pHluor inactive, NLRP3 yeast inh inactive and tim10-1 inh inactive.
Cc1ccc(-c2csc(N3CCN(CCCn4c(C(F)(F)F)nc5ccccc54)CC3)n2)cc1 was read as NALP1 inh inactive, tim23-1 inh inactive, TIM10 inh inactive, V-ATPase pHluor inactive, NLRP3 yeast inh inactive and tim10-1 inh inactive.
`COc1ccc(C(=O)Oc2cc(N)n(S(=O)(=O)c3ccccc3)n2)cc1` gave NALP1 inh inactive, tim23-1 inh inactive, TIM10 inh inactive, V-ATPase pHluor inactive, NLRP3 yeast inh inactive, tim10-1 inh 40.0 and tim10-1 conf inactive.
`O=C(O)c1cccc(-c2ccc(/C=N/n3cnnc3)o2)c1` gave NALP1 inh inactive, tim23-1 inh inactive, TIM10 inh inactive, V-ATPase pHluor inactive, NLRP3 yeast inh inactive and tim10-1 inh inactive.
Screening C/C(=N\Nc1nc2ccccc2s1)c1ccc2c(c1)OCO2 returned NALP1 inh inactive, tim23-1 inh inactive, TIM10 inh inactive, V-ATPase pHluor inactive, NLRP3 yeast inh inactive, tim10-1 inh 42.1 and tim10-1 conf inactive.
For C=CCN=c1scc(-c2ccc(F)cc2)n1/N=C/c1ccccn1 the results were NALP1 inh inactive, tim23-1 inh inactive, TIM10 inh inactive, V-ATPase pHluor inactive, NLRP3 yeast inh inactive, tim10-1 inh 40.6 and tim10-1 conf inactive.
Screening CNC(=S)N1N=C(c2cccs2)CC1c1ccc(F)cc1 (centres undefined) returned NALP1 inh inactive, tim23-1 inh inactive, TIM10 inh inactive, V-ATPase pHluor inactive, NLRP3 yeast inh inactive, tim10-1 inh 42.5 and tim10-1 conf inactive.
COc1ccc(CC(=O)O/N=C(\N)c2ccc(C)cc2)cc1 was read as tim23-1 inh inactive, TIM10 inh inactive, V-ATPase pHluor inactive, NLRP3 yeast inh inactive and tim10-1 inh inactive.
`Cn1c(SCC(=O)NC(=O)NCc2ccco2)nnc1-c1ccccc1` gave NALP1 inh inactive, tim23-1 inh inactive, TIM10 inh inactive, V-ATPase pHluor inactive, NLRP3 yeast inh inactive and tim10-1 inh inactive.
For C/C(=N\NC(=O)c1nnn(-c2nonc2N)c1CN(C)c1ccccc1)c1ccccc1O the results were NALP1 inh inactive, tim23-1 inh inactive, TIM10 inh inactive, V-ATPase pHluor inactive, NLRP3 yeast inh inactive, tim10-1 inh 61.7 and tim10-1 conf inactive.
O=S(=O)(Nc1c(O)ccc2ccccc12)c1cccc2ccccc12 was read as tim23-1 inh inactive, TIM10 inh inactive, V-ATPase pHluor inactive, NLRP3 yeast inh inactive, tim10-1 inh 43.9 and tim10-1 conf inactive.
O=C(CN1CCN(S(=O)(=O)c2ccccc2)CC1)Nc1ccc(Cl)c(Cl)c1 was read as NALP1 inh inactive, tim23-1 inh inactive, TIM10 inh inactive, V-ATPase pHluor inactive, NLRP3 yeast inh inactive, tim10-1 inh 43.1 and tim10-1 conf 30.0.
`O=C1CC(c2ccco2)CC(O)=C1C=Nc1cc(Cl)ccc1O` (centres undefined) gave NALP1 inh inactive, tim23-1 inh inactive, TIM10 inh inactive, V-ATPase pHluor inactive, NLRP3 yeast inh inactive and tim10-1 inh inactive.
For CCOC1(OCC)C(c2ccc(Cl)cc2)C(C#N)(C#N)C1(OCC)OCC (centres undefined) the results were tim23-1 inh inactive, TIM10 inh inactive, V-ATPase pHluor inactive, NLRP3 yeast inh inactive, tim10-1 inh 46.8 and tim10-1 conf inactive.
For Nc1c(C(=O)NCc2ccccc2)c2nc3ccccc3nc2n1CCCN1CCOCC1 the results were NALP1 inh inactive, tim23-1 inh inactive, TIM10 inh inactive, V-ATPase pHluor inactive, NLRP3 yeast inh inactive and tim10-1 inh inactive.
For O=C(CSc1nc(C2CC2)nc2ccccc12)N1c2ccccc2Sc2ccccc21 the results were NALP1 inh inactive, tim23-1 inh inactive, TIM10 inh inactive, V-ATPase pHluor inactive, NLRP3 yeast inh inactive and tim10-1 inh inactive.
`Cc1nnc(SCC(=O)c2ccc(Br)cc2)s1` gave NALP1 inh inactive, tim23-1 inh inactive, TIM10 inh inactive, V-ATPase pHluor inactive, NLRP3 yeast inh inactive and tim10-1 inh inactive.
`Cc1ccc(N=Nc2c(N)[nH]n3c(=O)cc(-c4ccccc4)nc23)cc1` gave NALP1 inh inactive, tim23-1 inh inactive, TIM10 inh inactive, V-ATPase pHluor inactive, NLRP3 yeast inh inactive, tim10-1 inh 50 and tim10-1 conf inactive.
Screening COc1cccc2c1C(=O)c1c(O)c3c(c(O)c1C2=O)C[C@@](O)(C(=O)CO)C[C@@H]3OC1CC(N)C(O)C(C)O1 (some centres undefined) returned V-ATPase pHluor inactive.
`C/C(=N\NC(N)=S)C12CC3CC(CC(C3)C1)C2` gave NALP1 inh inactive, tim23-1 inh inactive, TIM10 inh inactive, V-ATPase pHluor inactive, NLRP3 yeast inh inactive, tim10-1 inh 43.4 and tim10-1 conf inactive.
For Cc1cc(NC(=O)CSc2nnc(-c3ccco3)n2Cc2ccco2)no1 the results were NALP1 inh inactive, tim23-1 inh inactive, TIM10 inh inactive, V-ATPase pHluor inactive, NLRP3 yeast inh inactive and tim10-1 inh inactive.
For COCCNC(=O)/C(C#N)=C/C(C)=C/c1ccccc1 the results were NALP1 inh inactive, tim23-1 inh inactive, TIM10 inh inactive, V-ATPase pHluor inactive, NLRP3 yeast inh inactive, tim10-1 inh 53 and tim10-1 conf 42.
For Cc1ccccc1-c1nc(SCc2cccnc2)c2c(=O)n(C)c(=O)n(C)c2n1 the results were NALP1 inh inactive, tim23-1 inh inactive, TIM10 inh inactive, V-ATPase pHluor inactive, NLRP3 yeast inh inactive and tim10-1 inh inactive.

Screening data: PubChem, several laboratories
